Source: PubChem BioAssay AID1521 (The Scripps Research Institute Molecular Screening Center, 2009)
The list shows a part of the results. Calls of active or inactive are those of the source.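 Rule for the calls: active = mean inhibition above the hit cutoff derived in the earlier primary screen (cut at about 25% in these data); inactive = the rest.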

Assay: reduced survival of JAK2V617F-driven Ba/F3 cells – cell-based, Ba/F3 EpoR-JAK2V617F, luminescence, triplicate, JAK2V617F inhibitor project, confirmation (AID 1521);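 note: 0% = DMSO-treated cells and 100% = JAK inhibitor I control wells; higher means lower luminescence from reduced cell ATP and viability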
Details: Ba/F3 EpoR-JAK2V617F viability, CellTiter-Glo luminescence; at 5.6 µM; stronger effect = higher value

Structure (SMILES)	inhibition
Cn1c(CCN2CCCCCC2)nc2cc(NC(=O)Nc3ccccc3)ccc21	-1.25% (inactive)
O=C(CCl)N(Cc1cccc([N+](=O)[O-])c1)c1cccc(Cl)c1	99.7% (active)
COc1ccc(Cc2nnc(N/N=C/c3ccccc3O)[nH]c2=O)cc1OC	98.9% (active)
COc1ccc(OC)c(Nc2nc(-c3ccc(O)c(O)c3)cs2)c1	99% (active)
CCCc1nc2ccccc2c(=O)n1/N=C/c1ccc(O)c(O)c1	67.2% (active)
O=C(CCl)Nc1ccc(Sc2ccc(NC(=O)CCl)cc2)cc1	99.7% (active)
COc1ccc(-c2csc(Nc3ccc(O)cc3)n2)cc1	97.2% (active)
CCn1c(/C=C/c2ccc([N+](=O)[O-])o2)nc2ccccc2c1=O	99.1% (active)
N#C/C=C\Oc1ccc(Cl)cc1N	39.2% (active)
COc1cc(OC)c(C(=O)NC2CCCCCC2)cc1OC	18.7% (inactive)
COc1cc(OC)cc(C(=O)N[C@H](C(=O)Nc2nc3ccccc3[nH]2)C(C)C)c1	99.1% (active)
Cc1ccc(NC(=S)N(CCCN2CCC(C)CC2)Cc2ccco2)cc1	52.5% (active)
CCC1CCCCN1CCCNC(=O)c1cc2c(Cl)nc3ccccc3c2s1 (stereo not drawn)	12.1% (inactive)
CSCC(=O)N1CCCC(C(=O)c2cc(F)ccc2F)C1 (stereo not drawn)	-9.05% (inactive)
CCCn1c(NC(=O)C23CC4CC(CC(O)(C4)C2)C3)nc2ccccc21	-6.61% (inactive)
COc1ccccc1N1CCN(Cc2ccc(OC)c3ccccc23)CC1	31.5% (active)
O=c1oc2ccccc2cc1-c1cn(-c2ccccc2)c(=S)[nH]1	92.7% (active)
c1ccc2c(c1)CSc1sccc1C2=C1CCNCC1	57.9% (active)
Cc1ccc(S(=O)(=O)C2(S(=O)(=O)c3ccc(C)cc3)CCCC2)cc1	62.1% (active)
CN(Cc1ccc2nsnc2c1)Cc1nc(Cc2cccc(F)c2)no1	7.27% (inactive)
Oc1ccc(/C=N/Nc2ccc(C(F)(F)F)cn2)cc1O	99.2% (active)
Cc1cccc(NC(=O)c2ccc([N+](=O)[O-])o2)c1	84.7% (active)
Cc1ccc(C2=NN(C)c3nc4ccccc4n3C2)cc1	-7.33% (inactive)
